# Test results as given in PubChem BioAssay (NCATS).
# A number with no mark means an inactive call. Inconclusive results are not listed. The source made the active and inactive calls. Unless noted, calls follow the shape of the dose curve; as a rule, active = well fitted curve in either direction with a large enough effect (not every such curve was filed as active); inconclusive = small, poorly fitted or top-dose-only effect, or another doubt; inactive = flat fitted curve, though single readings scatter.
# How the values were obtained:
# [1] = molecular target: Lysosomal acid glucosylceramidase (Homo sapiens) (UniProt P04062); experiment: Glucocerebrosidase-p2 (AID 348; in the data active = potency below about 10 µM; also: potency is read from the fitted curve at half-maximal effect); details: purified GBA, blue fluorogenic substrate, 40 min
# Sequence of Lysosomal acid glucosylceramidase (Homo sapiens) (P04062 whole entry, looked up): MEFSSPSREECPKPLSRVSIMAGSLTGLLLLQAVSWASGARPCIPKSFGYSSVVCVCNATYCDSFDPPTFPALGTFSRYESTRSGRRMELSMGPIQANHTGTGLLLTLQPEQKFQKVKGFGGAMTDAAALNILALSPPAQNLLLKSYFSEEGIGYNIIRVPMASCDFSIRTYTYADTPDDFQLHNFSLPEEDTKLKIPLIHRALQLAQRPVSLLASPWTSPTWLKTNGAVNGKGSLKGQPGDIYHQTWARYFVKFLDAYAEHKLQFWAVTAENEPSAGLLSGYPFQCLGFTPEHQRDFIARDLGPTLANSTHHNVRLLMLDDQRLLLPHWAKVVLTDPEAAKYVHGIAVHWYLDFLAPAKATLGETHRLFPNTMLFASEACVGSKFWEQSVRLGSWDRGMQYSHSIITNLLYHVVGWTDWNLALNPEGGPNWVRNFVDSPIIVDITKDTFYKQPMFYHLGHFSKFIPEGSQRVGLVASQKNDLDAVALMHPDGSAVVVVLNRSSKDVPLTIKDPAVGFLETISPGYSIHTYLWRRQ
# In short: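 Compounds titrated from 0.6 nM upwards against 0.2 nM enzyme in pH 5.9 citric acid/KH2PO4, taurocholate, tween-20; blue fluorogenic substrate 80 uM, 40 min room temperature, stopped and read Ex 365/Em 440 for AC50.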
# [2] = AP1 Signaling Pathway (AID 357); details: ME-180 AP-1-bla reporter, EGF-induced, beta-lactamase ratio, 5 h; at 7.69 µM (top of the series) unless noted;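 also: ME-180 reporter cells stimulated with EGF at its EC50 level; % is scaled to controls: 0 for no effect and ±100 for the full control effect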
# In short: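 Titration-series screen for positive or negative modulators of EC50 EGF-induced signaling in ME-180 cells carrying an AP-1-driven beta-lactamase reporter. After 5 hours at 37 degrees Celsius, CCF4 460nm/530nm emission ratio gave %Activity; AC50 values derived.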
# [3] = molecular target: Cytochrome P450 1A2 (Homo sapiens) (UniProt P05177); experiment: p450-cyp1a2 (AID 410; calls by dose curve; also: potency is read from the fitted curve at half-maximal effect;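 as to activity change, negative = inhibition: -100% = full effect of reference inhibitor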); details: recombinant CYP1A2, luciferin-ME demethylation, luminescence; series mostly up to 11.4 µM
# Sequence of Cytochrome P450 1A2 (Homo sapiens) (P05177 whole entry, looked up): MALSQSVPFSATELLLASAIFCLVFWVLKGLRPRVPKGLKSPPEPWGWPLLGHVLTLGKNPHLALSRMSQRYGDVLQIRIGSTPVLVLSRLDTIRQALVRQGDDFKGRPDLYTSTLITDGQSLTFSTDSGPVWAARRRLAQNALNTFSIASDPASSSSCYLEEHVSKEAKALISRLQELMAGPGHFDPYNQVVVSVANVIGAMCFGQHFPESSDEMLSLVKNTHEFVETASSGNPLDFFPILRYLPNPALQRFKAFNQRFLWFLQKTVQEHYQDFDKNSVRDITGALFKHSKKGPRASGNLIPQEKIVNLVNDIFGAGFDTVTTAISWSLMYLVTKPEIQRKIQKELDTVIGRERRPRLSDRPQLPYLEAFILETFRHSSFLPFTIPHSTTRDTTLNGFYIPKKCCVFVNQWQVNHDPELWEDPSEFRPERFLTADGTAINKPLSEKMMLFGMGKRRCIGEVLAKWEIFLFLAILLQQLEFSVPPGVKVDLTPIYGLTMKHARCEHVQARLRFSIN
# In short: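 Inhibition was calculated relative to 57 uM furafylline (full inhibition). The reaction used human CYP1A2 at 20nM with Luciferin-ME at its Km, 100uM, driven by an NADPH-regenerating system for 60 min at room temperature.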
# [4] = NFAT Signaling Pathway (AID 444); details: Jurkat NFAT-bla M1, carbachol, beta-lactamase ratio, 5 h; at 7.69 µM (top of the series) unless noted;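 also: carbachol stimulus at about its EC50 of 1 µM final; % is scaled to controls: 0 for no effect and ±100 for the full control effect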
# In short: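 Jurkat cells with NFAT-driven β-lactamase reporter and co-expressed M1 receptor, stimulated with carbachol (final 1 uM, ~EC50), compound titration, 5 h at 37 °C. CCF4 loaded 1 h at RT; 460/530 nm ratio gave %activity and AC50.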
# [5] = Stat Signaling Pathway (AID 446); details: ME-180 SIE beta-lactamase reporter, IL-6 stimulated, 5 h; at 7.69 µM (top of the series) unless noted;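 also: ME-180 cervical cancer cells given 40 pM IL-6 alongside compound; SIE-controlled beta-lactamase reporter measured as 460/530 nm FRET emission ratio; % is scaled to controls: 0 for no effect and ±100 for the full control effect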
# In short: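 IL-6/STAT signaling read in ME-180 cells via an SIE beta-lactamase reporter. Stimulus was 40 pM IL-6 (its AC50) for 5 hrs, so both activation and inhibition register.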
# [6] = molecular target: Glucocorticoid receptor (Homo sapiens) (UniProt P04150); experiment: GR-GFP Redistribution (AID 450;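 active = compounds whose dose series gives a full or clear partial fitted curve of increased nuclear translocation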; also: potency is read from the fitted curve at half-maximal effect); details: U2OS GR-GFP nuclear translocation, laser cytometry, 2 h
# Sequence of Glucocorticoid receptor (Homo sapiens) (P04150 whole entry, looked up, the tested form may be a part): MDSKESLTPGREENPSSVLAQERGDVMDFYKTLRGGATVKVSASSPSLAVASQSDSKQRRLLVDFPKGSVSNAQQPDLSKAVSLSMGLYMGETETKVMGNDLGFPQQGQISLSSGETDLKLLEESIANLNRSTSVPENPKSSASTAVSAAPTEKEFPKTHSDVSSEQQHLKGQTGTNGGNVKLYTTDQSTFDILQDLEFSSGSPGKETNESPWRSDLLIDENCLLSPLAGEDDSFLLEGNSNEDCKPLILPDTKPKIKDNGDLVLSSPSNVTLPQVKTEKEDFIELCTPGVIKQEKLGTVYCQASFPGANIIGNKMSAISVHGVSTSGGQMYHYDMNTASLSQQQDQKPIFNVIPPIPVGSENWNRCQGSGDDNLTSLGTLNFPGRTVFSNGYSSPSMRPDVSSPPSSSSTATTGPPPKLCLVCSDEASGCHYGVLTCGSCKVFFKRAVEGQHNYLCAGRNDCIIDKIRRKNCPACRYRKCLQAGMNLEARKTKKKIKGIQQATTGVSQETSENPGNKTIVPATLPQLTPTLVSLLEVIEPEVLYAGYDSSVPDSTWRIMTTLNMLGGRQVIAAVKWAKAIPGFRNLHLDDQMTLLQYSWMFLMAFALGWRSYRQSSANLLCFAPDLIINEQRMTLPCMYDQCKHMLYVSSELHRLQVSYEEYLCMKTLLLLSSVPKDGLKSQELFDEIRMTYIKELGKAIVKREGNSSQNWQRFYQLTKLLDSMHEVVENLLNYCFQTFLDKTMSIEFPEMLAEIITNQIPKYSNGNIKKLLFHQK
# [7] = molecular target: Glucocorticoid receptor (Homo sapiens) (UniProt P04150); experiment: GR-EFC Redistribution (AID 451; calls by dose curve; also: potency is read from the fitted curve at half-maximal effect); details: CHO-K1 GR-EFC translocation, beta-gal luminescence, 2 h
# In short: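 CHO-K1 cells expressing nuclear EA and GR-ED fragments of b-gal; compounds titrated up to 46 uM final, 2 h at 37 C. GR nuclear translocation read as complemented b-gal luminescence after 1 h RT detection.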
# [8] = molecular target: Cytochrome P450 2C9 (Homo sapiens) (UniProt P11712); experiment: qHTS Assay for Inhibitors and Substrates of Cytochrome P450 2C9 (AID 883; active = well fitted curve in the direction sought with a large enough effect; an effect the other way counts as inactive or inconclusive; also: nearly all actives have a fitted effect of over 60% in size; also: potency is read from the fitted curve at half-maximal effect); details: recombinant CYP2C9, luciferin-H luminescence, 60 min; series mostly up to 11.4 µM
# Sequence of Cytochrome P450 2C9 (Homo sapiens) (P11712 whole entry, looked up): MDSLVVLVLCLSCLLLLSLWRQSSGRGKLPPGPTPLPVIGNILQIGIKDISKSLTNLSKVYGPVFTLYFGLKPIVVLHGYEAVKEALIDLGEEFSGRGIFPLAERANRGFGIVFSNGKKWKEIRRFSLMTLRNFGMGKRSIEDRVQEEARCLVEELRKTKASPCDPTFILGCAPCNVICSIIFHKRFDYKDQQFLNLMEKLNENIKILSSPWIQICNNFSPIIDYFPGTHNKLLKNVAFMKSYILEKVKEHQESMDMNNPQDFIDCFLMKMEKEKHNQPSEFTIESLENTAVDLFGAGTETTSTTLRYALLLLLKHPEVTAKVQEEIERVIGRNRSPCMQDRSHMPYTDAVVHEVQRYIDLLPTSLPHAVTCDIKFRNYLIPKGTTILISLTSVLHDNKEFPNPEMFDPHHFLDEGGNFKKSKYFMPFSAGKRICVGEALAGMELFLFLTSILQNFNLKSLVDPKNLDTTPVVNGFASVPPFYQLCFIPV
# In short: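 Human CYP2C9 (10nM) with Luciferin-H at 100uM (its KM) in 25mM KPO4; compound preincubated 10 min at 37C, then NADPH regeneration for 60 min at 37C. Luciferin read by luminescence after detection reagent; normalized to 57uM sulphaphenazole as full inhibition.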
# [9] = molecular target: Cytochrome P450 3A4 (Homo sapiens) (UniProt P08684); experiment: qHTS Assay for Inhibitors and Substrates of Cytochrome P450 3A4 (AID 884; active = well fitted curve in the direction sought with a large enough effect; an effect the other way counts as inactive or inconclusive; also: potency is read from the fitted curve at half-maximal effect; nearly all actives have a fitted effect of over 50% in size); details: recombinant CYP3A4, Luciferin-PPXE luminescence; series mostly up to 57.1 µM
# Sequence of Cytochrome P450 3A4 (Homo sapiens) (P08684 whole entry, looked up): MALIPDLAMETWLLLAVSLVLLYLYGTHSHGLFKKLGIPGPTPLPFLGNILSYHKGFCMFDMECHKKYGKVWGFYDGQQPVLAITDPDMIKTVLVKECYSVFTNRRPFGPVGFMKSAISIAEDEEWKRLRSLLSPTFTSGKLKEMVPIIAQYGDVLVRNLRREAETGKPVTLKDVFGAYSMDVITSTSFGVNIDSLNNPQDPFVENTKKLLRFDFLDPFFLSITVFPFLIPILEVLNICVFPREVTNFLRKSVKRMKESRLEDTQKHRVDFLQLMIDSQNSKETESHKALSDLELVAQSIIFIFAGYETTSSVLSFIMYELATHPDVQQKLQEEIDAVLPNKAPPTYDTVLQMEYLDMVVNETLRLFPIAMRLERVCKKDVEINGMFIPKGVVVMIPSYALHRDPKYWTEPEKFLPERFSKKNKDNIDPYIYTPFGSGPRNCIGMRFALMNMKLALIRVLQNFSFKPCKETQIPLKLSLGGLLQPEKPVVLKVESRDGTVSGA
# In short: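 20 nM human CYP3A4 with 25 uM Luciferin-PPXE (at KM) in 200 mM KPO4, preincubated 10 min with compound; NADPH regeneration started a 60 min RT reaction. Luciferin detected by luminescence, normalized to 57 uM ketoconazole as full inhibition.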
# [10] = molecular target: Cytochrome P450 3A4 (Homo sapiens) (UniProt P08684); experiment: qHTS Assay for Activators of Cytochrome P450 3A4 (AID 885; active = well fitted curve in the direction sought with a large enough effect; an effect the other way counts as inactive or inconclusive; also: nearly all actives have a fitted effect of over 65% in size); details: recombinant CYP3A4, Luciferin-PPXE luminescence, 60 min; series mostly up to 11.4 µM
# In short: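 Quantitative HTS format: compounds preincubated with 20nM human CYP3A4 and Luciferin-PPXE substrate at KM, reaction started by NADPH regeneration, stopped after 60 min, luciferase luminescence read 20 min later.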
# [11] = molecular target: 3',5'-cyclic-AMP phosphodiesterase 4B (Homo sapiens) (UniProt Q07343); experiment: qHTS Assay for Inhibitors of PDE-IV (AID 607; active = well fitted activation curve with a large enough effect in the main read-out, with a control signal flat, not every such curve was filed as active; also: % of control where 0% means no effect); details: HEK293 ACTOne CNG channel cells, membrane potential fluorescence; series mostly up to 22.9 µM
# Sequence of 3',5'-cyclic-AMP phosphodiesterase 4B (Homo sapiens) (Q07343 whole entry, looked up): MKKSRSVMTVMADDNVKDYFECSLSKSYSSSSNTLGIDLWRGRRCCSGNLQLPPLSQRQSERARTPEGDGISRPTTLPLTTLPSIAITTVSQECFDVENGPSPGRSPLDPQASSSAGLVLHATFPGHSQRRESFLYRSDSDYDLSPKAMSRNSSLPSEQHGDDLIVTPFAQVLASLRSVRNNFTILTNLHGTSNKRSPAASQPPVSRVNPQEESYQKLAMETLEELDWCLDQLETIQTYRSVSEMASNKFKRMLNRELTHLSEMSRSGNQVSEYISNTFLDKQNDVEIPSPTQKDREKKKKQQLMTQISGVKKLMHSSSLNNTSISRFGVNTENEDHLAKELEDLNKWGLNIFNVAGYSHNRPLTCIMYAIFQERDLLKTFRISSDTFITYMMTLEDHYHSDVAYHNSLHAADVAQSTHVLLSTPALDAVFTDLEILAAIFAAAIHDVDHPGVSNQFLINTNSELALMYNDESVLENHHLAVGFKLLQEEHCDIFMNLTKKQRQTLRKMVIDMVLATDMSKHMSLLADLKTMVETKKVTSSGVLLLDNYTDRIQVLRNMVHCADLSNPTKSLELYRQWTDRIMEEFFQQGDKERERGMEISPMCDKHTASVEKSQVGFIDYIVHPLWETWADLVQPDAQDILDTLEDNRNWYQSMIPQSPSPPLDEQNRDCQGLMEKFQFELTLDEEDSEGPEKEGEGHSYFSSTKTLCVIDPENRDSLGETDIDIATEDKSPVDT
# In short: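 Live HEK293 cells with a modified cyclic nucleotide-gated (CNG) channel report intracellular cAMP via membrane-potential dye fluorescence (ex 535/em 590 nm). Endogenous PDE-IV was targeted. Compounds were tested at up to 22.9 uM final; RO 20-1724 100 uM served as control.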
# [12] = molecular target: Cytochrome P450 2C19 (Homo sapiens) (UniProt P33261); experiment: qHTS Assay for Inhibitors and Substrates of Cytochrome P450 2C19 (AID 899; active = well fitted curve in the direction sought with a large enough effect; an effect the other way counts as inactive or inconclusive; also: nearly all actives have a fitted effect of over 60% in size; also: potency is read from the fitted curve at half-maximal effect); details: recombinant CYP2C19, luciferin-H EGE luminescence; series mostly up to 11.4 µM
# Sequence of Cytochrome P450 2C19 (Homo sapiens) (P33261 whole entry, looked up): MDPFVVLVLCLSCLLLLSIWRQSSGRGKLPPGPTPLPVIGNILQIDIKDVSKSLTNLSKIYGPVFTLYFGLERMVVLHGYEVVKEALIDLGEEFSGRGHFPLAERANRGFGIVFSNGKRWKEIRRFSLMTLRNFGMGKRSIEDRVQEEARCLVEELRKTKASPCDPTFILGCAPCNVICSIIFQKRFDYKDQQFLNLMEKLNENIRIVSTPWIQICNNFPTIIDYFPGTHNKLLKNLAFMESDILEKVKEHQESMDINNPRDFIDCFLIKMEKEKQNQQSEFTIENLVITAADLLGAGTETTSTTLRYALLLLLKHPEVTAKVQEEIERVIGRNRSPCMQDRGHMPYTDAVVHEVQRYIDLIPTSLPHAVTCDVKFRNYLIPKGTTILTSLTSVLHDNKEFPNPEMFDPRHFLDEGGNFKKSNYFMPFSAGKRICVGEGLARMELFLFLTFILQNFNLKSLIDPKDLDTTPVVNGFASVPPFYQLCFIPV
# In short: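 5 nM human CYP2C19 with 10uM Luciferin-H EGE (at KM) in 50mM KPO4, compound preincubated 10 min at 37C, then NADPH regeneration for 60 min at 37C. Luciferin read by luminescence after detection reagent; normalized to 57uM ketoconazole as full inhibition.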
# [13] = molecular target: Mitogen-activated protein kinase 10 (Mus musculus) (UniProt Q61831); experiment: JNK3 AlphaScreen Assay (AID 530); details: JNK3 lysate, c-Jun phosphorylation; series mostly up to 11.4 µM;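 also: kinase came from lysate of stimulated human HepG2 cells; signal reports phosphorylation of biotinylated GST-cJun 1-79 at Ser73 with 10 µM ATP; % is scaled to controls: 0 for no effect and ±100 for the full control effect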
# In short: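 qHTS format: compounds tested as titrations against IL-1beta/TNF-alpha-activated HepG2 lysate JNK3 with biotin-GST-cJun substrate and 10 uM ATP at room temperature. Loss of anti-phospho-cJun AlphaScreen signal indicates inhibition.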
# [14] = qHTS Assay for Identification of Small Molecule Agonists for Hypoxia Response Element Signaling Pathway (AID 914; active = well fitted activation curve with a large enough effect in the signal ratio, with a control signal flat, not every such curve was filed as active; the % refers to the signal ratio; also: % of control where 0% means no effect); details: ME-180 (cervical carcinoma) HRE-bla reporter, beta-lactamase ratio, CoCl2, 17 h; activation: hits give high values
# In short: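 Read-out: CCF4 FRET ratio of 460nm to 530nm emission (excitation 405nm) after 2.5 hours at room temperature, taken from HRE-bla ME-180 cells that had been exposed to compound and EC50 CoCl2 for 17 hours.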
# [15] = molecular target: Cytochrome P450 2D6 (Homo sapiens) (UniProt P10635); experiment: qHTS Assay for Inhibitors and Substrates of Cytochrome P450 2D6 (AID 891; active = well fitted curve in the direction sought with a large enough effect; an effect the other way counts as inactive or inconclusive; also: potency is read from the fitted curve at half-maximal effect; nearly all actives have a fitted effect of over 60% in size); details: recombinant CYP2D6, luciferin-ME EGE luminescence; series mostly up to 11.4 µM
# Sequence of Cytochrome P450 2D6 (Homo sapiens) (P10635 whole entry, looked up): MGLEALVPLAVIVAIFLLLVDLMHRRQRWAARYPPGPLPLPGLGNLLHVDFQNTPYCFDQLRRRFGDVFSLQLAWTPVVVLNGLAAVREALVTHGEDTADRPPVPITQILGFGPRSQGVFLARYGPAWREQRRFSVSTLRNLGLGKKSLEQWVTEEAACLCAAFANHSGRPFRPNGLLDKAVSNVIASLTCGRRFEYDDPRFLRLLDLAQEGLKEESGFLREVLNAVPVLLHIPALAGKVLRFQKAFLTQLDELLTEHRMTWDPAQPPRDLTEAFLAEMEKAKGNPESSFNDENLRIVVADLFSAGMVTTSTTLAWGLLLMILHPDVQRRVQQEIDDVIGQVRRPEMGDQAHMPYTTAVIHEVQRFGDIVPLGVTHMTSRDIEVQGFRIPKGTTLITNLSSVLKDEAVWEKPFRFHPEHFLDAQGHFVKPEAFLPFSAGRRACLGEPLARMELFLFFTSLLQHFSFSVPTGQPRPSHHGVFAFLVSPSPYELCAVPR
# In short: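 Human CYP2D6 (5 nM) with 30 uM Luciferin-ME EGE (at Km) in 100 mM KPO4, compound preincubated 10 min, then NADPH regeneration system for 60 min at room temperature. Luciferin read by luminescence; normalized to 1.43 uM quinidine.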
Structure (SMILES),Potency [1],"activity change, negative = inhibition [2]",Potency [3],"activity change, negative = inhibition [4]","activity, negative = inhibition [5]",Potency [6],Potency [7],Potency [8],Potency [9],Potency [10],Potency [11],Potency [12],"activity change, negative = inhibition [3]",Potency [13],activation [14],Potency [15]
O=c1c(CCc2ccccc2)nc2cnc(Oc3cccc(Cl)c3)nc2n1C[C@H]1CCCO1,> 11.4 µM,-27.5%,3.98 µM (active),-15.5%,-17.7%,> 9.22 µM,> 46 µM,6.31 µM (active),0.501 µM (active),inactive,–,–,–,–,–,–
CN(CCc1ccccn1)c1ccc2c(c1)C(=O)c1ccccc1-2,> 2.29 µM,7.03%,0.158 µM (active),0.0317%,-7.39%,> 46 µM,> 9.22 µM,–,3.16 µM (active),inactive,inactive,2.51 µM (active),–,–,–,–
COc1cc(C2SCCCCCCCCCCSC(c3ccc(O)c(OC)c3)SCCCCCCCCCCS2)ccc1O (configuration not stated),> 11.4 µM,-0.286%,–,19.7%,9.48%,> 46 µM,–,–,–,–,inactive,–,-6.9% [at 2.29 µM],inactive,–,–
CC[C@H]1CC[C@H]2[C@@H]3CC=C4C[C@H](OC(C)=O)[C@@H](N)C[C@@]4(C)[C@H]3CC[C@@]12C,> 11.4 µM,8.35%,inactive,8.17%,-1.58%,> 46 µM,> 9.22 µM,–,–,inactive,inactive,–,–,–,–,–
NC(N)=NC(N)=Nc1c(F)c(F)c(F)c(F)c1F,> 11.4 µM,8.28%,–,-23.3%,3%,> 46 µM,–,–,–,–,inactive,–,10.9% [at 2.29 µM],inactive,–,–
c1cc(CSSCc2ccncc2)ccn1,> 11.4 µM,-3.12%,2 µM (active),12.2%,-6.55%,> 46 µM,–,–,2.51 µM (active),inactive,inactive,1.26 µM (active),–,inactive,–,–
O=C(CC1(O)CCCCC1)OC1CCCC1,> 11.4 µM,8.55%,inactive,16.8%,4.14%,> 46 µM,> 9.22 µM,–,–,–,inactive,1.58 µM (active),–,–,–,–
CN(C)C(=O)c1ccc(-c2nc(Nc3ccc(F)cc3)c3ccccc3n2)cc1,> 11.4 µM,-18.3%,3.98 µM (active),1.18%,-8.08%,> 46 µM,> 46 µM,–,–,inactive,–,–,–,–,14.9%,–
N[C@@H](Cc1ccnnc1)C(=O)O,> 11.4 µM,-10.1%,–,13.5%,-4.41%,> 46 µM,–,–,–,–,–,–,-10.6% [at 2.29 µM],inactive,–,–
C[N+](C)(N)Cc1csc(-c2ccc(Cl)cc2)n1,> 11.4 µM,8.47%,–,-11.8%,0.559%,> 46 µM,–,–,–,–,inactive,–,-4.2% [at 2.29 µM],inactive,–,–
O=C(O)c1cc(=O)[nH]c(SCc2ccccc2)n1,> 11.4 µM,12.1%,inactive,-27.5%,0.79%,> 46 µM,–,–,–,–,inactive,–,–,inactive,–,–
O=C1c2ccccc2C(=O)N1CCCSc1ccccc1,> 11.4 µM,-13.4%,1 µM (active),1.88%,-7.77%,> 46 µM,–,–,–,–,inactive,0.631 µM (active),–,inactive,–,–
CC[C@H](CN(C)C)C(=O)c1ccco1,> 11.4 µM,3.81%,inactive,-14.2%,-1.8%,> 46 µM,–,–,–,–,inactive,–,–,inactive,–,–
CN[C@@H]1NC(=O)c2ccccc2N1Cc1ccc(F)cc1,> 11.4 µM,4.91%,–,7.06%,4.09%,> 46 µM,> 9.22 µM,–,–,–,inactive,–,-7.6% [at 2.29 µM],–,-6.12%,–
Cc1ccc(S(=O)(=O)N[C@H](CN)C(=O)O)cc1,> 11.4 µM,10.5%,–,3.21%,8.31%,> 46 µM,> 9.22 µM,–,–,–,inactive,inactive,-18.5% [at 2.29 µM],–,–,–
O=C1O[C@@H]([C@H](O)[C@H](O)[C@H](O)CO)[C@@H](O)[C@@H]1O,> 11.4 µM,21.3%,inactive,6.28%,-13.5%,> 46 µM,–,–,–,–,inactive,–,–,inactive,–,–
S=C1N[C@H](c2ccccc2)N[C@H](c2ccccc2)S1,> 11.4 µM,-0.71%,3.16 µM (active),-21.2%,-1.19%,> 46 µM,> 9.22 µM,2 µM (active),–,inactive,inactive,3.98 µM (active),–,–,–,3.98 µM (active)
O=S(=O)(O)CCCc1cccc2ccccc12,> 11.4 µM,3.46%,–,3.52%,1.1%,> 46 µM,–,–,–,–,inactive,–,-16.7% [at 2.29 µM],inactive,-2.01%,–
O=C(O)CSc1nc2ccccc2[nH]1,> 11.4 µM,3.97%,inactive,-2.37%,–,> 46 µM,> 9.22 µM,–,–,–,inactive,–,–,inactive,–,–
O=S(=O)(c1ccccc1)N1CCC[C@@]2(CCN(Cc3ccccc3)C2)C1,> 11.4 µM,6.44%,20 µM (active),-28.9%,-5.04%,–,> 46 µM,–,–,inactive,inactive,–,–,–,–,–
NCCSc1nc2ccccc2s1,> 11.4 µM,1.91%,0.316 µM (active),7.28%,–,> 46 µM,> 9.22 µM,1.58 µM (active),3.16 µM (active),inactive,inactive,1.58 µM (active),–,inactive,–,–
O=C(O)c1nnsc1-c1csnn1,> 11.4 µM,2.29%,inactive,4.42%,–,> 46 µM,> 9.22 µM,–,–,–,inactive,–,–,inactive,–,–
O=C(O)[C@@H](O)Cc1ccccn1,> 11.4 µM,4.97%,inactive,2.96%,4.36%,> 46 µM,–,–,–,–,inactive,–,–,inactive,0.65%,–
Clc1ccc(CN2CCCN(Cc3ccc(Cl)cc3)C2c2cc3ccccc3c3ccccc23)cc1,> 11.4 µM,6.24%,0.794 µM (active),-10.5%,2.22%,> 46 µM,–,inactive,–,–,–,–,–,inactive,–,–
O=C(O)[C@H]([C@H]1NCCS1)N1C(=O)c2ccccc2C1=O,> 11.4 µM,20.1%,5.01 µM (active),8.05%,–,> 46 µM,> 9.22 µM,–,–,–,inactive,–,–,inactive,–,–
O=C(O)NCC1CCCCC1 (tested in a mixture with another compound),> 11.4 µM,23.3%,inactive,22.8%,–,> 46 µM,> 9.22 µM,–,–,–,inactive,–,–,inactive,–,–
O=C(O)c1ccccc1-c1ccccc1C(=O)Nc1ccc2c(c1)Cc1cc(F)ccc1-2,> 11.4 µM,-17.3%,3.98 µM (active),-16.2%,–,> 46 µM,> 9.22 µM,2.51 µM (active),–,–,inactive,–,–,inactive,–,–
O=C(O)c1ccc(C(=O)c2ccccc2)c(C(=O)O)c1,> 11.4 µM,21.3%,–,2.06%,–,> 46 µM,> 9.22 µM,–,–,–,inactive,–,3.1% [at 2.29 µM],inactive,–,–
O=C(O)CS(=O)c1ccc2c3c(cccc13)C(=O)c1ccccc1-2 (configuration not stated),> 11.4 µM,-22.7%,0.0631 µM (active),-13.9%,1.69%,–,> 9.22 µM,–,–,inactive,inactive,–,–,inactive,–,–
